Laboratory results: PubChem BioAssay
“And” between values parts separate entries of the source, which are not always exact repeats. Equal entries are not always repeated. The source made the active and inactive calls.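 Rule for the calls, unless noted: active = compounds whose cell count with miR-34 switched on is under 0.7 times the count with it off; inactive = the rest.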

Tests used:
[1] = liver-stage malaria parasite growth inhibition, primary screen, cell-based, HepG2, luciferase luminescence, HepG2 viability (AID 624349; in the data active = parasite load remaining mostly below about 12%, no sharp cut-off; inactive = mostly above about 10%;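 note: 100% = mean of DMSO negative control wells on the same plate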); settings: P. berghei liver stage in HepG2, luciferase luminescence, concentration not given here; parasite load remaining: stronger effect = lower value; viability: measured here: HepG2 viability without parasites
[2] = sensitizers of A549 cells to miR-34 induction, primary screen, imaging, A549 dox-inducible miR-34, nuclei and caspase counts (AID 1347080); settings: A549 miR-34 inducible, Hoechst nuclei count, 48 h
[3] = survival rescue of mitochondrial mutant cells in low glucose, primary screen, MELAS cybrids, Rieske KO mouse fibroblasts, CellTiter-Glo (AID 1508586;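 active = mean z-score across replicates of 1.96 or higher in either the MELAS or the Rieske mutant cell line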;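 note: z relative to plate mean and SD of compound and empty wells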)
[4] = viability rescue of complex I mutant cybrids, primary screen, cell-based, galactose medium, ATP luminescence (AID 1645843;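 active = z-score of at least 1.8 in each of two replicates, scored against plate mean and spread of sample wells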;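 note: positive z means more ATP and so rescue of galactose-driven cybrid death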); settings: complex I mutant cybrid cells, 72 h, stronger effect = higher value
[5] = hESC survival regulators, cell-based (AID 493140; call rule not given here;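 note: cells exposed to compounds for four days before counting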); settings: human embryonic stem cell survival screen; stronger effect = higher value
[6] = stronger effect = lower value, cell number ratio, induced over uninduced
[7] = measured here: relative caspase fold change +Dox/-Dox
[8] = measured here: total cells with miR-34 induction, stronger effect = lower value
[9] = measured here: total cells without miR-34 induction
[10] = MELAS cybrid survival, CellTiter-Glo 48 h, stronger effect = higher value
[11] = Rieske KO mouse fibroblast survival, CellTiter-Glo 72 h

Nc1nc(=O)n([C@@H]2CS[C@H](CO)O2)cc1F
parasite load remaining [1]: 56.6% (inactive) | viability [1]: 160% | fold change [2, 6]: 0.911 (inactive) | fold change [2, 7]: 1.49 | cell count [2, 8]: 10100 | cell count [2, 9]: 11100 | z-score [3, 10]: 0.34 (inactive) and -0.461 (inactive) | z-score [3, 11]: -0.0583 and -0.327 | z-score [4]: 0.88 (inactive)

O=C(OC1CC2CC3C[C@@H](C1)N2CC3=O)c1c[nH]c2ccccc12 (some centres undefined)
parasite load remaining [1]: 57.9% (inactive) | viability [1]: 134% | fold change [2, 6]: 0.838 (inactive) | fold change [2, 7]: 1.48 | cell count [2, 8]: 8850 | cell count [2, 9]: 10600 | z-score [3, 10]: -0.0411 (inactive) | z-score [3, 11]: -0.329 | z-score [4]: 1.09 (inactive)

CC(C)C[C@H]1C(=O)N2CCC[C@H]2[C@]2(O)O[C@](NC(=O)[C@@H]3C=C4c5cccc6[nH]c(Br)c(c56)CC4N(C)C3)(C(C)C)C(=O)N12 (some centres undefined)
parasite load remaining [1]: 20.7% (inactive) and 22.3% (inactive) | viability [1]: 50% and 138% | fold change [2, 6]: 0.897 (inactive) and 0.925 (inactive) | fold change [2, 7]: 1.56 and 1.14 | cell count [2, 8]: 7190 and 8820 | cell count [2, 9]: 8020 and 9530 | z-score [3, 10]: -0.909 (inactive) | z-score [3, 11]: 0.597 | z-score [4]: 0.045 (inactive)

CCC(=O)OC(OP(=O)(CCCCc1ccccc1)CC(=O)N1C[C@H](C2CCCCC2)C[C@H]1C(=O)O)C(C)C (some centres undefined)
parasite load remaining [1]: 49.8% (inactive) | viability [1]: 108% | fold change [2, 6]: 0.948 (inactive) | fold change [2, 7]: 2.49 | cell count [2, 8]: 10100 | cell count [2, 9]: 10700 | z-score [3, 10]: 0.354 (inactive) and -0.69 (inactive) | z-score [3, 11]: -0.176 and -1.17 | z-score [4]: 0.59 (inactive)

CO[C@@H]1[C@@H](OC(N)=O)[C@H](O)[C@H](Oc2ccc3c(O)c(NC(=O)c4ccc(O)c(CC=C(C)C)c4)c(=O)oc3c2C)OC1(C)C
parasite load remaining [1]: 81.2% (inactive) | viability [1]: 108% | fold change [2, 6]: 0.831 (inactive) | fold change [2, 7]: 1.55 | cell count [2, 8]: 9200 | cell count [2, 9]: 11100 | z-score [3, 10]: 0.157 (inactive) | z-score [3, 11]: 0.871 | z-score [4]: 1.12 (inactive)

CCCCCCCCCCCCCCCC(=O)O[C@@H]1[C@@H](O)[C@@H](O)[C@@H](C(NC(=O)[C@@H]2C[C@@H](CCC)CN2C)C(C)Cl)O[C@@H]1SC (some centres undefined)
parasite load remaining [1]: 67.8% (inactive) | viability [1]: 204% | fold change [2, 6]: 0.867 (inactive) | fold change [2, 7]: 1.18 | cell count [2, 8]: 9340 | cell count [2, 9]: 10800 | z-score [3, 10]: 0.27 (inactive) | z-score [3, 11]: -0.444 | z-score [4]: 0.11 (inactive)

Cc1c(N)nc([C@H](CC(N)=O)NC[C@H](N)C(N)=O)nc1C(=O)N[C@@H](C(=O)N[C@H](C)[C@@H](O)[C@H](C)C(=O)N[C@@H](C(=O)NCCc1nc(-c2ncc(C(=O)NCCC[S+](C)C)s2)cs1)[C@@H](C)O)[C@@H](O[C@@H]1O[C@@H](CO)[C@@H](O)[C@H](O)[C@@H]1O[C@@H]1O[C@H](CO)[C@@H](O)[C@@H](OC(N)=O)[C@@H]1O)c1cnc[nH]1
parasite load remaining [1]: 89.5% (inactive) | viability [1]: 111% | fold change [2, 6]: 0.865 (inactive) | fold change [2, 7]: 1.1 | cell count [2, 8]: 4410 | cell count [2, 9]: 5100 | z-score [3, 10]: -1.31 (inactive) | z-score [3, 11]: -1.18 | z-score [4]: -1.23 (inactive)

CC(C)C[C@H](NC(=O)[C@@H](Cc1c[nH]c2ccccc12)NC(=O)[C@H](Cc1ccc(O)cc1)NC(=O)[C@H](CO)NC(=O)[C@H](Cc1c[nH]c2ccccc12)NC(=O)[C@H](Cc1cnc[nH]1)NC(=O)[C@@H]1CCC(=O)N1)C(=O)N[C@@H](CCCN=C(N)N)C(=O)N1CCC[C@H]1C(=O)NCC(N)=O
parasite load remaining [1]: 20.9% (inactive) | viability [1]: 68.5% | fold change [2, 6]: 0.921 (inactive) | fold change [2, 7]: 1.16 | cell count [2, 8]: 9400 | cell count [2, 9]: 10200 | z-score [3, 10]: 0.161 (inactive) | z-score [3, 11]: -0.118 | z-score [4]: 0.68 (inactive)

CNC(=C[N+](=O)[O-])NCCSCc1csc(CN(C)C)n1
survival [5]: 4.67 (inactive) | fold change [2, 6]: 0.834 (inactive) and 1.04 (inactive) | fold change [2, 7]: 1.65 and 0.659 | cell count [2, 8]: 8750 and 8440 | cell count [2, 9]: 10500 and 8100 | z-score [3, 10]: -0.241 (inactive) | z-score [3, 11]: -0.0279 | z-score [4]: 0.825 (inactive)

C=C1CC[C@H](O)C/C1=C/C=C1\CCC[C@]2(C)[C@@H]([C@H](C)CCCC(C)(C)O)CC[C@@H]12
survival [5]: 84.6 (inactive) | parasite load remaining [1]: 63.8% (inactive) | viability [1]: 110% | fold change [2, 6]: 1.02 (inactive) and 0.856 (inactive) | fold change [2, 7]: 1.06 and 1.42 | cell count [2, 8]: 6030 and 8450 | cell count [2, 9]: 5930 and 9870 | z-score [3, 10]: 0.872 (inactive) | z-score [3, 11]: 0.441 | z-score [4]: -1.75 (inactive)

C[N+](C)(C)[C@@H](Cc1c[nH]c(=S)[nH]1)C(=O)[O-]
parasite load remaining [1]: 52.4% (inactive) | viability [1]: 234% | fold change [2, 6]: 0.872 (inactive) | fold change [2, 7]: 1.27 | cell count [2, 8]: 9810 | cell count [2, 9]: 11300 | z-score [3, 10]: -0.462 (inactive) | z-score [3, 11]: -0.623 | z-score [4]: 0.805 (inactive)
